# Experimental data reported in the supplement of paper PMC11732987, “Enantioselective OTUD7B fragment discovery through chemoproteomics screening and high-throughput optimisation” (Communications Chemistry, 2025).
# Unmarked numbers belong to inactive results.
# What was measured:
# Assay in all cases: log2 ratio of Biotin-Ahx-Ub-VS probe labelling (fragment/DMSO); higher = less target engagement (more negative = stronger competition), active = hit call of the paper (q ≤ 0.05, log2 ratio ≤ -1)
# Settings in all cases: compound concentration: 200 uM; treatment time: 3 h
# USP19 = biological target: T1, USP19 (UniProt O94966)
# T1 sequence (whole entry): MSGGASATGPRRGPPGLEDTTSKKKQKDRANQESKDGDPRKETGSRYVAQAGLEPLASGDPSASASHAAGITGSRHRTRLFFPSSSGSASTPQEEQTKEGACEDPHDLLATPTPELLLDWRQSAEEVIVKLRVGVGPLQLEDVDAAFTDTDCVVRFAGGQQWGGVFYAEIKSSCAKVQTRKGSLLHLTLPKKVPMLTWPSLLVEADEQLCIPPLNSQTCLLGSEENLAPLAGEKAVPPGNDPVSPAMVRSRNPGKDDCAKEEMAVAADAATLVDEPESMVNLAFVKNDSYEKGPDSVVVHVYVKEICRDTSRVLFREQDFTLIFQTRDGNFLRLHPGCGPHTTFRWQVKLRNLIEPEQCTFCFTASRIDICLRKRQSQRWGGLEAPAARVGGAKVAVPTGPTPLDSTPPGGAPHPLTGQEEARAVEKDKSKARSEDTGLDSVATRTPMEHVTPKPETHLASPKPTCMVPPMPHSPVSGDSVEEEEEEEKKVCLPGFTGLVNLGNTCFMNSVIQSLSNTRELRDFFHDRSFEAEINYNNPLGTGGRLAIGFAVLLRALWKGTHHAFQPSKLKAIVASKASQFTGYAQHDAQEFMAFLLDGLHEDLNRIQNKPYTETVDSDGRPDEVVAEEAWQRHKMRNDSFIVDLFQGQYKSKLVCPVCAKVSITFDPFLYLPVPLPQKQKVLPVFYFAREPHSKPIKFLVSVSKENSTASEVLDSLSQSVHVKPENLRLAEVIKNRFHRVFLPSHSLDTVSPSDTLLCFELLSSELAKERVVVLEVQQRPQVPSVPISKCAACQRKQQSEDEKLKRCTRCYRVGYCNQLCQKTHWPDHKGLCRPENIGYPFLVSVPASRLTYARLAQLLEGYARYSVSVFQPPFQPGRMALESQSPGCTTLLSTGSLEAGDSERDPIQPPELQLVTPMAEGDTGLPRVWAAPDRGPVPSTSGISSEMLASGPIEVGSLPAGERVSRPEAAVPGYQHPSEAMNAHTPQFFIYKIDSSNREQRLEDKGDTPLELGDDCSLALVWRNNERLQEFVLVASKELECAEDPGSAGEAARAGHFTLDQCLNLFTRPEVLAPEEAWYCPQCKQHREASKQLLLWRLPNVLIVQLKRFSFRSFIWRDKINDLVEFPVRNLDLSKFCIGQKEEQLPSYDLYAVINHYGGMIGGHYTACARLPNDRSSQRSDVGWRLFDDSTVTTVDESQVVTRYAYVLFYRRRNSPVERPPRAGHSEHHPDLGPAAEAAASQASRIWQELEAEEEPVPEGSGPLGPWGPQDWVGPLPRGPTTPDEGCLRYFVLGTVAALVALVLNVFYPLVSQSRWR
# Outline: (§1)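 The table lists average log2 ratios of fragment over vehicle, from an unpaired t-test on global-median-normalised Spectronaut label-free quantities. Proteins with ≥2 unique peptides were used. Samples were HEK293T lysate (495 µg) treated in triplicate with fragment at 200 µM or vehicle for 3 h, then with Biotin-Ahx-Ub-VS (0.5 µM final) for 1 h, with labelled DUBs NeutrAvidin-enriched and run by diaPASEF LC-MS/MS.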
# USP22 = biological target: T2, USP22 (UniProt Q9UPT9)
# T2 sequence (whole entry): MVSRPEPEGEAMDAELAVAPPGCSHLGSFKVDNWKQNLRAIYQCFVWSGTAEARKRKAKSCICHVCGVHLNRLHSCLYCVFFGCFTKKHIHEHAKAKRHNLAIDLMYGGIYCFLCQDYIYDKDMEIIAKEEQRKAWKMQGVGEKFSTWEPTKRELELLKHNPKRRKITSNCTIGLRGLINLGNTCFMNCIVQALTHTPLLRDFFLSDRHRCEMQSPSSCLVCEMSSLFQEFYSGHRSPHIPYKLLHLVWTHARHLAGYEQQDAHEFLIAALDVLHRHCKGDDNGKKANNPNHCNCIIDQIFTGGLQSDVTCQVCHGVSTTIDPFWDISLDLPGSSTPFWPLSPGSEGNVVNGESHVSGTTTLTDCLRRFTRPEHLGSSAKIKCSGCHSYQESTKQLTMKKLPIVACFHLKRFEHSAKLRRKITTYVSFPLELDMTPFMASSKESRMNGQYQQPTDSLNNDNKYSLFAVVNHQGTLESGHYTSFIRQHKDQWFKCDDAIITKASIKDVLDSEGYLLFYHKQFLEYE
# Outline: as §1
# USP24 = USP24 (UniProt Q9UPU5)
# Sequence of USP24 (Q9UPU5 whole entry): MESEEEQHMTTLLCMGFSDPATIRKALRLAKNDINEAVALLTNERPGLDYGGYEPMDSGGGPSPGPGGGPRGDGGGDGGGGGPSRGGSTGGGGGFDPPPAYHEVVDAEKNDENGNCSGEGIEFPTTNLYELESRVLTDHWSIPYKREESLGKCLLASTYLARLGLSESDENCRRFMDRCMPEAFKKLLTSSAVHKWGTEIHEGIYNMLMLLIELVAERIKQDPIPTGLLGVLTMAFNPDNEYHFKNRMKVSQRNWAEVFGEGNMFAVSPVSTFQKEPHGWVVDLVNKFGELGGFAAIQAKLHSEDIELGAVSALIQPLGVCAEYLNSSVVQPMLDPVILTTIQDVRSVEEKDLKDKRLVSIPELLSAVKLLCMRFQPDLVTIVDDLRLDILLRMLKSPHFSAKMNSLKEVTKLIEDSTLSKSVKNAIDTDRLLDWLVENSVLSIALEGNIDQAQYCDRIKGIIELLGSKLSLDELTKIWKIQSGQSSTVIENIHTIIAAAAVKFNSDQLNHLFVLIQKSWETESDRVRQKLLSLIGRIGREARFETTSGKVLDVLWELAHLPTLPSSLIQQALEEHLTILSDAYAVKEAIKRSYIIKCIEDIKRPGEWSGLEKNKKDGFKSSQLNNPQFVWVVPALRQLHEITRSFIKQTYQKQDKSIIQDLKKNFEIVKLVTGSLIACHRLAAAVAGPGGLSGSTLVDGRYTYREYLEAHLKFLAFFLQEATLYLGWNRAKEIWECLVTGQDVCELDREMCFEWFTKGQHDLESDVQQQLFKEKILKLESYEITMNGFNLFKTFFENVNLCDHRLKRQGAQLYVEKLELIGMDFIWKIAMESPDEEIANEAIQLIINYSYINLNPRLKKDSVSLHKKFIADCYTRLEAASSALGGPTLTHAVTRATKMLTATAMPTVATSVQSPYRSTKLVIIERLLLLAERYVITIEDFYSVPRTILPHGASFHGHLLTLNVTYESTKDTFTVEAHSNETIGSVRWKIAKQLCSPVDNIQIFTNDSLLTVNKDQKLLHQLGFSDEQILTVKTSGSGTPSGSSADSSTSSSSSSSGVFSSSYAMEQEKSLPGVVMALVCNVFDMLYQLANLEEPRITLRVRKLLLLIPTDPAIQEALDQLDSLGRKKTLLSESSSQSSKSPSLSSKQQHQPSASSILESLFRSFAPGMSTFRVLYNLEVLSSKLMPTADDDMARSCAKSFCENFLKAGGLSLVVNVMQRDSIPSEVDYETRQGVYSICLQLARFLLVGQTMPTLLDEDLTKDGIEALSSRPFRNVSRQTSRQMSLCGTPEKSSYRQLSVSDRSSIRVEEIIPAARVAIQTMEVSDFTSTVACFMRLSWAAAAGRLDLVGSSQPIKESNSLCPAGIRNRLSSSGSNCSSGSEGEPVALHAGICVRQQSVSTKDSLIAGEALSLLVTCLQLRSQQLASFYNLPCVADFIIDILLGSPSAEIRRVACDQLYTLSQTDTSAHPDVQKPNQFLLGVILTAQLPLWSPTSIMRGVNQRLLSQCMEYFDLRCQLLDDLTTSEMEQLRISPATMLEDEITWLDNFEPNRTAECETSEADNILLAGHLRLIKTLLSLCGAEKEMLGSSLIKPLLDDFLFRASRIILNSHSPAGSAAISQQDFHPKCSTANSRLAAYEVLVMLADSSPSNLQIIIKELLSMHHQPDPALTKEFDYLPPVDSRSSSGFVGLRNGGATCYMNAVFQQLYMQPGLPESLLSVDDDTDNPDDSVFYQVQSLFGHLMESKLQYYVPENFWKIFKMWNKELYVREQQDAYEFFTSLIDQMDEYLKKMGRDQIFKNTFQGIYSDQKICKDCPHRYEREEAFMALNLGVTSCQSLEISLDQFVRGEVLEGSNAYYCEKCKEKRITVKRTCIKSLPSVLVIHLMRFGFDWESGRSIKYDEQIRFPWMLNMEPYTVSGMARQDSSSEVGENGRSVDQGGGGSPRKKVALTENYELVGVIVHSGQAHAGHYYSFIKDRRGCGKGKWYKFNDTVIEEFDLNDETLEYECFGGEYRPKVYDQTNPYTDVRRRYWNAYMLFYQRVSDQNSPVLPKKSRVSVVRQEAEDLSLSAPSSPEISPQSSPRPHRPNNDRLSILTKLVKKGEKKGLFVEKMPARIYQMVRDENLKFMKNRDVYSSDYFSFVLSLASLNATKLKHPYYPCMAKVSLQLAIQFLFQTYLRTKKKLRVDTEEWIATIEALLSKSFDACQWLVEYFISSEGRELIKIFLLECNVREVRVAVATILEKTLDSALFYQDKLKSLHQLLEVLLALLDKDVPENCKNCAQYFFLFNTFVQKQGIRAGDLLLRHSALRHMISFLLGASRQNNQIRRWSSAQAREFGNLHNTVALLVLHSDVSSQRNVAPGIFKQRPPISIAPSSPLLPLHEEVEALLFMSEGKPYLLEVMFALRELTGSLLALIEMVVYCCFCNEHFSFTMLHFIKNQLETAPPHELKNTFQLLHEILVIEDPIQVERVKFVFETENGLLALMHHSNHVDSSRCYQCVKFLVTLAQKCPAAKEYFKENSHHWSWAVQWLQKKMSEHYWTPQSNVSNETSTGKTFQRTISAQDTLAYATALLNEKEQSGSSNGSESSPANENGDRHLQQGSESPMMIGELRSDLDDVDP
# Outline: as §1
# USP25 = biological target: T3, USP25 (UniProt Q9UHP3)
# T3 sequence (whole entry): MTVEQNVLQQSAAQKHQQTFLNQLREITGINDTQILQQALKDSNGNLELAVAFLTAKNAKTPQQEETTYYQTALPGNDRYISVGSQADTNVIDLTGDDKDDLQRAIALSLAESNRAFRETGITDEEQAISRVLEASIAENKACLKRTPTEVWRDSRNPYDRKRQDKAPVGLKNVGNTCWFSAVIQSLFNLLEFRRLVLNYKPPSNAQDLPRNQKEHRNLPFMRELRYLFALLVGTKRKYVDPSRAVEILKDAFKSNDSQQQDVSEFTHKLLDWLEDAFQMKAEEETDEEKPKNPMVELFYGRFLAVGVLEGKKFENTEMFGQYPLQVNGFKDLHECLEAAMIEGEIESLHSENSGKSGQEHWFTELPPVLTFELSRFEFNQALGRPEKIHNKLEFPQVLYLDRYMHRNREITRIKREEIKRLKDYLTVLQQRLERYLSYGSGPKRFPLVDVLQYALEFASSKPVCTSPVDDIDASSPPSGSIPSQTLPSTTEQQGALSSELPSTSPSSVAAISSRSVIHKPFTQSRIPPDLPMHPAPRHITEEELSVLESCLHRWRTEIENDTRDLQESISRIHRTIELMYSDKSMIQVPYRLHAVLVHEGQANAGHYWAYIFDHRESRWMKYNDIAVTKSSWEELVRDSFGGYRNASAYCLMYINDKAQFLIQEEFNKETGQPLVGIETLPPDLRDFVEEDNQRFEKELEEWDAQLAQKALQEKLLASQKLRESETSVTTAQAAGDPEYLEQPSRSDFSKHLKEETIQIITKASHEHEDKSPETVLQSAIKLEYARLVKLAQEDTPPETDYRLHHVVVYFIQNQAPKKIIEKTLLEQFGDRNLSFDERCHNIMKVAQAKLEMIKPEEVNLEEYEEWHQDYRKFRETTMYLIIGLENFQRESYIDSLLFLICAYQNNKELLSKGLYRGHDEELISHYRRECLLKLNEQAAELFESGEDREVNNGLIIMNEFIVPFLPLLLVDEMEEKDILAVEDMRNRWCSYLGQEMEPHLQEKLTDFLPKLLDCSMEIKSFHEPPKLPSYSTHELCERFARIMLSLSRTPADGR
# Outline: as §1
# USP28 = biological target: T4, USP28 (UniProt Q96RU2)
# T4 sequence (whole entry): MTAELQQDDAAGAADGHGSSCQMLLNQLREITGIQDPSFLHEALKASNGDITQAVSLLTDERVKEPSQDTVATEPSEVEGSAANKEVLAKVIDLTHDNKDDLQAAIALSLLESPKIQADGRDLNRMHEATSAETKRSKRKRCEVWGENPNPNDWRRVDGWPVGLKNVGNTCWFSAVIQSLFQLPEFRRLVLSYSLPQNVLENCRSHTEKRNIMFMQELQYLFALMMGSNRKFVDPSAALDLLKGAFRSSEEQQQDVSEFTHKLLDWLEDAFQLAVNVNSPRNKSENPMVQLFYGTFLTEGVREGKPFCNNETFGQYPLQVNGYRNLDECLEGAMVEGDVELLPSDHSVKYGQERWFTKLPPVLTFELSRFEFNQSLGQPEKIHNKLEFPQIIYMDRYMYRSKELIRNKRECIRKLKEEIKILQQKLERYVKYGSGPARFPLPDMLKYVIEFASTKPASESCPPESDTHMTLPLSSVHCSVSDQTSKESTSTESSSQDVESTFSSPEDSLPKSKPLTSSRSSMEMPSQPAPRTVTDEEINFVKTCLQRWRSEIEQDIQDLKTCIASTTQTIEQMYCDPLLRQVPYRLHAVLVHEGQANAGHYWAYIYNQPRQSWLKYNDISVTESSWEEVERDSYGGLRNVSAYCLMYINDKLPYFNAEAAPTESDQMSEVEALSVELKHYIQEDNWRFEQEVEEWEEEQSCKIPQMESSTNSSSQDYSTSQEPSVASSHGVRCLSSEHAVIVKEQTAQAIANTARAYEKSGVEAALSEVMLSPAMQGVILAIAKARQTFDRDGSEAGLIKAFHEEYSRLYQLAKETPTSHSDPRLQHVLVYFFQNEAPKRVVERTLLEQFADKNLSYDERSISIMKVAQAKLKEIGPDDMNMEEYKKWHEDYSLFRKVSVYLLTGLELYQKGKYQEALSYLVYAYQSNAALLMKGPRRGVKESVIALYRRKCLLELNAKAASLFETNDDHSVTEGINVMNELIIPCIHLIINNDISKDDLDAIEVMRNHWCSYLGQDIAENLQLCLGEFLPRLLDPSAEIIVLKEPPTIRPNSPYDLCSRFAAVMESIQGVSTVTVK
# Outline: as §1
smiles,measurement,setting,value
O=C(CCl)Nc1cccc(C(=O)N2CCSCC2)c1,log2 ratio of Biotin-Ahx-Ub-VS probe labelling,USP19,-0.239
same,log2 ratio of Biotin-Ahx-Ub-VS probe labelling,USP22,-0.0474
same,log2 ratio of Biotin-Ahx-Ub-VS probe labelling,USP24,-0.522
same,log2 ratio of Biotin-Ahx-Ub-VS probe labelling,USP25,-1.17 (active)
same,log2 ratio of Biotin-Ahx-Ub-VS probe labelling,USP28,-0.818
